Measurements published in PubChem BioAssay (NCATS).
Results filed as inconclusive are left out. A call without a number means that no potency is given here. The source made the active and inactive calls. Calls follow the shape of the dose curve; as a rule, active = well fitted curve in the direction sought with a large enough effect; inconclusive = small, poorly fitted or top-dose-only effect, or another doubt; inactive = no such curve, though single readings can be large; an effect the other way counts as inactive or inconclusive.

Target: Guanine nucleotide-binding protein G(i) subunit alpha-1 (Homo sapiens) (UniProt P63096)
Sequence (P63096 whole entry, looked up): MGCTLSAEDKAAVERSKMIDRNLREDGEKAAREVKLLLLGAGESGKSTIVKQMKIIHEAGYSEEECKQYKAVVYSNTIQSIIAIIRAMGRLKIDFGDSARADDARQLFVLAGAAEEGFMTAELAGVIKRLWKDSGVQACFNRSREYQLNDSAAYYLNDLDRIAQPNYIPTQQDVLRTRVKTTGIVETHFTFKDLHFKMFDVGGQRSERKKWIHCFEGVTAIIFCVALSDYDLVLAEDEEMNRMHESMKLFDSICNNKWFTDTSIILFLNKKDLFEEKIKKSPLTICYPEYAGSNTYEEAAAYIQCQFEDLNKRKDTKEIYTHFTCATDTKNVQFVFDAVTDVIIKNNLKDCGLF
Test: qHTS Assay for Inhibitors of RGS12 GoLoco Motif Activity (Green Fluorophore) (AID 879);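 also: negative values mean loss of peptide binding seen as reduced polarization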
Settings: Galphai1/FITC-RGS12 GoLoco peptide, fluorescence polarization; series mostly up to 57.1 µM
In short: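 A drop in FITC polarization marked displacement of the FITC-tagged RGS12 GoLoco peptide (10 nM) from Gαi1 (50 nM). Compounds were incubated 10 min at room temperature in Tris pH 7.5 buffer containing 150 mM NaCl, 0.1 mM GDP and 0.05% NP40; unlabeled peptide titration served as control.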

Row | Compound | outcome
1 | CC[N+](C)(C)Cc1ccccc1Br | inactive
2 | COc1ccc(CCNC[C@H](O)c2ccc(O)cc2)cc1OC | inactive
3 | CN=C(NC#N)Nc1ccc(C2=NNC(=O)C[C@@H]2C)cc1 | inactive

Target: Cytochrome P450 2C9 (Homo sapiens) (UniProt P11712)
Sequence (P11712 whole entry, looked up): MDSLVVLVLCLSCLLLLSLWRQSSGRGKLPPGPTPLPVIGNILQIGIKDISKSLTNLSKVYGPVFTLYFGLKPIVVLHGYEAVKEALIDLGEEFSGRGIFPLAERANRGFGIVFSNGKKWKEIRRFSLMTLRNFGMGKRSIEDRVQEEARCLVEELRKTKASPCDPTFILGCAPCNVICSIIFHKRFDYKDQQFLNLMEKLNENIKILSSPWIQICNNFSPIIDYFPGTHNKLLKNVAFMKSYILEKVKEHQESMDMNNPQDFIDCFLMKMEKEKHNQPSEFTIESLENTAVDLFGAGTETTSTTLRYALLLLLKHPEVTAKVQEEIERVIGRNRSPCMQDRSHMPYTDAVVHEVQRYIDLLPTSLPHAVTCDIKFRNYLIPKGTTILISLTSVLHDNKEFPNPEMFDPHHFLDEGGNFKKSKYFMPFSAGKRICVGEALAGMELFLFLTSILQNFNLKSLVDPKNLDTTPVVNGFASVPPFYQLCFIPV
Test: qHTS Assay for Inhibitors and Substrates of Cytochrome P450 2C9 (AID 883); also: nearly all actives have a fitted effect of over 60% in size
Settings: recombinant CYP2C9, luciferin-H luminescence, 60 min; series mostly up to 25.6 µM
In short: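 Turnover of Luciferin-H (100uM, KM) by 10nM human CYP2C9 was measured over 60 min at 37C with NADPH regeneration; inhibitors and some substrates reduce luminescence. Data normalized to sulphaphenazole 57uM.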

Row | Compound | outcome
4 | CCN(CC)Cc1cc(Nc2ccnc3cc(Cl)ccc23)ccc1O | inactive
5 | Cc1c(C)c2c(c(C)c1O)CC[C@@](C)(CCC[C@@H](C)CCC[C@@H](C)CCCC(C)C)O2 | inactive
6 | CN=C(NC#N)Nc1ccc(C2=NNC(=O)C[C@@H]2C)cc1 | inactive
7 | O=C(O)CCC(=O)C(=O)O | inactive

Target: Cytochrome P450 3A4 (Homo sapiens) (UniProt P08684)
Sequence (P08684 whole entry, looked up): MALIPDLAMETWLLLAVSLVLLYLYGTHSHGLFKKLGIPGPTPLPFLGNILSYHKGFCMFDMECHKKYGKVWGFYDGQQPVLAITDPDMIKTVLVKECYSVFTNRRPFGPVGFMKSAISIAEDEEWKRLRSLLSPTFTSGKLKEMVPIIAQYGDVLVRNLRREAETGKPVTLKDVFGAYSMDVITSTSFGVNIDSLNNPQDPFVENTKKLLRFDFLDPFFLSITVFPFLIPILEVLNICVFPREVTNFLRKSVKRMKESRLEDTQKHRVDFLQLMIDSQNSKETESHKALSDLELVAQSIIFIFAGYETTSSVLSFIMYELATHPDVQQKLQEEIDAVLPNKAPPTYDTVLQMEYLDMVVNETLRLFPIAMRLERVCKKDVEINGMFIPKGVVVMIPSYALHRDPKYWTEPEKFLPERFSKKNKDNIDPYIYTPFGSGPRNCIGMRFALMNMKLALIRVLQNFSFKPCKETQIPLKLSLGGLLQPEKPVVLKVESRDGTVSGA
Test: qHTS Assay for Inhibitors and Substrates of Cytochrome P450 3A4 (AID 884); also: nearly all actives have a fitted effect of over 50% in size
Settings: recombinant CYP3A4, Luciferin-PPXE luminescence; series mostly up to 57.1 µM
In short: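 Luminescent readout of luciferin produced by CYP3A4 (20 nM) dealkylation of Luciferin-PPXE, 25 uM (its KM). NADPH-driven reaction ran 60 min at RT after 10 min compound preincubation; data scaled to 57 uM ketoconazole as 100% inhibition.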

Row | Compound | Potency
8 | CCN(CC)Cc1cc(Nc2ccnc3cc(Cl)ccc23)ccc1O | inactive
9 | CCCCCCCC(=O)O | inactive
10 | O=S(=O)(O)O | inactive
11 | Nc1ccn([C@H]2CS[C@@H](CO)O2)c(=O)n1 | inactive
12 | Cc1ccccc1 | inactive
13 | CC(O)CO (stereo unspecified) | inactive
14 | CCCCCCCC/C=C\CCCCCCCC(=O)O | inactive
15 | IC(I)I | inactive
16 | CC1=C2[C@@H]([C@H](C)CC[C@H]2/C=C(\C)C(=O)O)[C@H](O)C1 | inactive
17 | O=CCCCC=O | inactive
18 | CCOC(C)=O | inactive

Target: Cytochrome P450 3A4 (Homo sapiens) (UniProt P08684)
Test: qHTS Assay for Activators of Cytochrome P450 3A4 (AID 885); also: nearly all actives have a fitted effect of over 65% in size
Settings: recombinant CYP3A4, Luciferin-PPXE luminescence, 60 min; series mostly up to 57.1 µM
In short: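 Luminescent readout of luciferin formed from 25 uM Luciferin-PPXE (KM level) by 20 nM CYP3A4 in 200 mM KPO4, with 60 min NADPH-driven reaction at room temperature after 10 min compound exposure. Ketoconazole (57 uM) defined 100% inhibition.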

Row | Compound | outcome
19 | COc1ccc(CCNC[C@H](O)c2ccc(O)cc2)cc1OC | inactive
20 | CCOc1ccc2c(c1)C(C)=CC(C)(C)N2 | inactive
21 | CCCCC/C=C\C/C=C\CCCCCCCC(=O)O | inactive
22 | CC1=C(/C=C/C(C)=C/C=C/C(C)=C/CO)C(C)(C)CCC1 | inactive

Target: Cytochrome P450 2C19 (Homo sapiens) (UniProt P33261)
Sequence (P33261 whole entry, looked up): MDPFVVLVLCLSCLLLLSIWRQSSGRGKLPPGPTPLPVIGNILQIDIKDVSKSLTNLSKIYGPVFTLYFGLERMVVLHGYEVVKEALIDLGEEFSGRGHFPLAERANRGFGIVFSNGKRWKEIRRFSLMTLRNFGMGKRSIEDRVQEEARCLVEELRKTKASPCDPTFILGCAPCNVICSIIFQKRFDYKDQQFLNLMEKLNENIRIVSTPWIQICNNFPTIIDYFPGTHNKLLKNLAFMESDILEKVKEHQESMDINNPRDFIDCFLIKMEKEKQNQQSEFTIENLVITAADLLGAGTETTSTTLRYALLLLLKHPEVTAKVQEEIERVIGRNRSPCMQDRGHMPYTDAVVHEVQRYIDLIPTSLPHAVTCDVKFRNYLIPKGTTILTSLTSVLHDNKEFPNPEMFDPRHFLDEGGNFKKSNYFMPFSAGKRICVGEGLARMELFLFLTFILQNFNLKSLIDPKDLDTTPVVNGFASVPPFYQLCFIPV
Test: qHTS Assay for Inhibitors and Substrates of Cytochrome P450 2C19 (AID 899); also: nearly all actives have a fitted effect of over 60% in size
Settings: recombinant CYP2C19, luciferin-H EGE luminescence; series mostly up to 25.6 µM
In short: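 Reactions contain 5nM enzyme, 10uM Luciferin-H EGE (KM) and 50mM KPO4; compound preincubates 10 min at 37C, NADPH regeneration starts turnover for 60 min. Luminescence after detection reagent gives activity.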

Row | Compound | outcome
23 | CCN(CC)Cc1cc(Nc2ccnc3cc(Cl)ccc23)ccc1O | inactive
24 | Cc1c(C)c2c(c(C)c1O)CC[C@@](C)(CCC[C@@H](C)CCC[C@@H](C)CCCC(C)C)O2 | inactive
25 | CN=C(NC#N)Nc1ccc(C2=NNC(=O)C[C@@H]2C)cc1 | inactive
26 | O=C(O)CCC(=O)C(=O)O | inactive
